Data reported in PubChem BioAssay (Tox21).
Results filed as inconclusive are left out. Activity calls are given as the source filed them. Calls come from the whole dose curve.

Assay: qHTS assay to identify small molecule agonists of the progesterone receptor (PR) signaling pathway - cell viability counter screen (AID 1346799); note: nearly all actives have a fitted effect of over 45% in size
Details: PR-UAS-bla HEK293T viability, CellTiter-Glo luminescence, 16 h; series mostly up to 92.4 µM; activity change, negative = cytotoxicity: at the top concentration
Excerpt: National Center for Advancing Translational Sciences [NCATS]
NIH Chemical Genomics Center [NCGC]
U.S. Environmental Protection Agency [EPA]
National Institutes of Environmental Health Sciences [NIEHS]
National Toxicology Program [NTP]
U.S. Food and Drug Administration [FDA]
Progesterone receptor (PR), a nuclear hormone receptor, plays an important role in development, metabolic homeostasis and reproduction. It is activated by the steroid hormone progesterone. Endocrine disrupting chemicals (EDCs) and their interactions with steroid hormone receptors like PR causes disruption of normal endocrine function. To identify the compounds that stimulate PR signaling, a PR-UAS-bla GripTite cell line i.e. PR-UAS-bla HEK293T (Invitrogen, Carlsbad, CA, USA) containing a beta-lactamase reporter gene under the control of an UAS response element was used to screen Tox21 10K compound library. The cytotoxicity of the Tox21 compound library against the PR-bla cell line was tested in parallel by measuring the cell viability using CellTiter-Glo assay in the same wells.
Tox21 Assay Protocol Summary:
PR-UAS-bla HEK293T cells were dispensed at 3,000 cells/5 uL of assay medium containing 2% charcoal stripped FBS per well into black wall/clear-bottom 1536-well plates using a Multidrop Combi (ThermoFisher Scientific, Waltham, MA) dispenser. After the assay plates were incubated at a 37C and 5% CO2 for 6 hr, 23 nL of compounds dissolved in DMSO, positive controls or DMSO only was transferred to the assay plate by a Pintool station (Kalypsys, San Diego, CA). The plates were incubated at 37C and 5% CO2 for 16 hr. Then 1 uL of LiveBLAzer B/G FRET substrate was added using a Flying Reagent Dispenser (FRD, Aurora Discovery, San Diego, CA), the plates were incubated at room temperature for 2 hours, and fluorescence intensity was measured by an Envision plate reader (PerkinElmer, Shelton, CT). For cell viability readout that measures cytotoxicity, 4 uL/well of CellTiter-Glo reagent was added into the assay plates using a FRD. After 30 min incubation at room temperature, the luminescence intensity in the plates was measured using a ViewLux (PerkinElmer) plate reader.
% is set by controls: 0 for no effect and ±100 for the full control effect.

Row | Compound | outcome | activity change, negative = cytotoxicity
1 | O=C(O)COc1ccccc1 | inactive | 
2 | COc1cc(-c2ccc(N)c(OC)c2)ccc1N |  | 0% (inactive)
3 | CN(C)C(=O)C(c1ccccc1)c1ccccc1 |  | 5.24% (inactive)
4 | CC(=O)/C=C/c1ccccc1 | inactive | 
5 | OCc1ccco1 | inactive | 
6 | Cc1ccc(N=C=O)cc1N=C=O |  | -3.17% (inactive)
7 | O=[N+]([O-])c1ccc(Cl)cc1 | inactive | 
8 | O=C/C=C/c1ccccc1 | inactive | 
9 | Nc1nc(N)nc(NC2CC2)n1 | inactive | 
10 | O=C(O)C1C(C(=O)O)C2(Cl)C(Cl)=C(Cl)C1(Cl)C2(Cl)Cl (stereo not given) | inactive | 
11 | CN(C)C(=O)Nc1cccc(C(F)(F)F)c1 | inactive | 
12 | C=CC(=O)OCC(CC)CCCC (stereo not given) |  | -4.95% (inactive)
13 | CC(=O)C1CCOC1=O (stereo not given) |  | -21.2% [at 42.5 µM] (inactive)
14 | O=[N+]([O-])c1ccc(Cl)c(Cl)c1 | inactive | 
15 | Sc1ccccc1 | inactive | 
16 | O=[N+]([O-])c1cc([As](=O)(O)O)ccc1O | inactive | 
17 | COC(=O)Nc1cccc(OC(=O)Nc2cccc(C)c2)c1 | inactive | 
18 | CC(C)(C)C(=O)CCl | inactive | 
19 | CNC(=O)O/N=C/C(C)(C)SC | inactive | 
20 | C=CC(=O)OCCCCCC(C)C |  | -1.54% (inactive)

Row | Compound | outcome | activity change, negative = cytotoxicity
21 | COS(=O)(=O)OC | inactive | 
22 | Nc1ncc([N+](=O)[O-])s1 | inactive | 
23 | COP(=S)(OC)SCN1C(=O)c2ccccc2C1=O | inactive | 
24 | O=C(O)c1cc(Oc2ccc(C(F)(F)F)cc2Cl)ccc1[N+](=O)[O-] | inactive | 
25 | Cc1cccc(C)c1N |  | -19.5% (inactive)
26 | [N-]=[N+]=CC(=O)OC[C@H](N)C(=O)O | inactive | 
27 | CC12CC1(C)C(=O)N(c1cc(Cl)cc(Cl)c1)C2=O (stereo not given) | inactive | 
28 | C/C=C/c1ccc2c(c1)OCO2 | inactive | 
29 | CCCOC(=O)c1ccccc1C(=O)OCCC | inactive | 
30 | Cc1cc(Cl)ccc1OC(C)C(=O)O (stereo not given) | inactive | 
31 | COC(C)(C)CCCC(C)C/C=C/C(C)=C/C(=O)OC(C)C (stereo not given) |  | 8.42% [at 42.5 µM] (inactive)
32 | c1ccc2c(c1)CCCC2 | inactive | 
33 | Cl[C@H]1OCCO[C@@H]1Cl | inactive | 
34 | Oc1ccc(Cl)cc1 |  | -10.6% (inactive)
35 | Nc1ccc(N)cc1 | inactive | 
36 | OC[C@@H](O)[C@H]1O[C@@H]2O[C@H](C(Cl)(Cl)Cl)O[C@@H]2[C@H]1O | inactive | 
37 | CSc1nnc(C(C)(C)C)c(=O)n1N | inactive | 
38 | Cc1cccc(N)c1 | inactive | 
39 | Cc1ccccc1N | inactive | 
40 | Cc1cccc(C)c1NC(=O)CN1CCCC1=O | inactive | 
